# Assay results taken from PubChem BioAssay (NCATS).
# Inconclusive results are not listed. A call without a number means that no potency is given here. Active and inactive are the calls of the source. Unless noted, the call rests on the fitted dose curve; in most records, active means well fitted curve in the direction sought with a large enough effect; inconclusive means small, poorly fitted or top-dose-only effect, or another doubt; inactive means no such curve, though single readings can be large; an effect the other way counts as inactive or inconclusive.
# Columns and labels:
# [1] = target: Voltage-gated inwardly rectifying potassium channel KCNH2 (Homo sapiens) (UniProt Q12809); assay: qHTS Assay for Small Molecule Inhibitors of the Human hERG Channel Activity (AID 588834);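 further: lower thallium flux fluorescence means stronger hERG block; nearly all actives have a fitted effect of over 50% in size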; further: potency means the concentration at half of the fitted maximal effect
# Chain of Voltage-gated inwardly rectifying potassium channel KCNH2 (Homo sapiens) (Q12809 whole entry, looked up): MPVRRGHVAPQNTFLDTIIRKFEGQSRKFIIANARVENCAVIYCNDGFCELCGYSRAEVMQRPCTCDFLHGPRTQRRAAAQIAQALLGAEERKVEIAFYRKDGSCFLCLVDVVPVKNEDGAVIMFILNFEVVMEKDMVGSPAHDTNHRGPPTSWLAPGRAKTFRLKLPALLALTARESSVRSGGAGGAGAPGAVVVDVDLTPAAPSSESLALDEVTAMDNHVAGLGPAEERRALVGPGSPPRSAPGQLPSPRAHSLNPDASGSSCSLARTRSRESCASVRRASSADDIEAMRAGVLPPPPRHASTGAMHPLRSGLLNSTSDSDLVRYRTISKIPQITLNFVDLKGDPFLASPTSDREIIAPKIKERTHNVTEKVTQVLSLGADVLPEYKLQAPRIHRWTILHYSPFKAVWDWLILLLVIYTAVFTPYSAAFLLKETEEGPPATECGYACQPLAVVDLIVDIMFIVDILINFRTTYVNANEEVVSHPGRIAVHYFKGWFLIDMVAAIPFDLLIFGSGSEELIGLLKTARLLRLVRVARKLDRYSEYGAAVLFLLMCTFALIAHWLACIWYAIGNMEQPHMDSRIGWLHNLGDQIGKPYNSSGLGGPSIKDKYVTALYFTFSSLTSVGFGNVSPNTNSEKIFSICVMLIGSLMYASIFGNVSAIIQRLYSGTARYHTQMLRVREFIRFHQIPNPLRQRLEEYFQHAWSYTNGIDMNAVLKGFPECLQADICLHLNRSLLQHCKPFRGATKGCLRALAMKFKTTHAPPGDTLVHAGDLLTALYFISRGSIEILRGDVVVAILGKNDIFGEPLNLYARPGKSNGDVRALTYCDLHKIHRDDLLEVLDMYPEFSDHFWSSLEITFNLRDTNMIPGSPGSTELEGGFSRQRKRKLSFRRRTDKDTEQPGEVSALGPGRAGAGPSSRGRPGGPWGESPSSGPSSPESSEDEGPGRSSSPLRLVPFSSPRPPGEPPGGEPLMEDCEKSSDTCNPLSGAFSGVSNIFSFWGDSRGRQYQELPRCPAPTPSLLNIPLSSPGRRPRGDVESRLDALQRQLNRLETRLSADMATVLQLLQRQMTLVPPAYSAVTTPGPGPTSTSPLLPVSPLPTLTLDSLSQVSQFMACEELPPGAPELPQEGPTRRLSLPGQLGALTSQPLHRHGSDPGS
# Summary of the method: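 Measured: FluxOR fluorescence after thallium stimulation in U2OS cells transduced with hERG by baculovirus. Compounds pre-incubated around 10 min; medium Opti-MEM with 2% FCS. AC50 from Hill equation.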
# [2] = target: Glutaminase kidney isoform, mitochondrial (Homo sapiens) (UniProt O94925); assay: qHTS for Inhibitors of Glutaminase (GLS): LOPAC Validation (AID 624146); further: nearly all actives have a fitted effect of over 60% in size; further: potency means the concentration at half of the fitted maximal effect
# Chain of Glutaminase kidney isoform, mitochondrial (Homo sapiens) (O94925 whole entry, looked up, canonical isoform): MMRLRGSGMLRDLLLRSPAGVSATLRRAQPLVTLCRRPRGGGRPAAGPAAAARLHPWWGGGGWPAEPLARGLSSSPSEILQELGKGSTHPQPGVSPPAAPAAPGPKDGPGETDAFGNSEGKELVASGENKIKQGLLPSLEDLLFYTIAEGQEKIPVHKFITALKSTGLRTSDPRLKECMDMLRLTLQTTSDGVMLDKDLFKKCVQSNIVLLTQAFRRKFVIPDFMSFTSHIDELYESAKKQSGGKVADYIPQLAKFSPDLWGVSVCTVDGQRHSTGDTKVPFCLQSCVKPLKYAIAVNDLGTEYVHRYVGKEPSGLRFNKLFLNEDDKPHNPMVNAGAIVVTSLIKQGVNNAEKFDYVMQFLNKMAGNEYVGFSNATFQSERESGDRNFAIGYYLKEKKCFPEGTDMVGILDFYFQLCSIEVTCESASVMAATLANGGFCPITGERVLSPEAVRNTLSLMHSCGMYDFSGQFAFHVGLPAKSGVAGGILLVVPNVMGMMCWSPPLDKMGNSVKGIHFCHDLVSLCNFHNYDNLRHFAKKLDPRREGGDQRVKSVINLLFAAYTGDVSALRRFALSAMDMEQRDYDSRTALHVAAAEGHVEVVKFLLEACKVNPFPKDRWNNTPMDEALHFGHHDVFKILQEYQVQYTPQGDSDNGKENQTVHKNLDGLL
# Summary of the method: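 hKGA in 45 mM KH2PO4 (pH 8.2), 0.02% Tween-20 with compound, then 1mM L-Glutamine (stock as added) plus glutamate oxidase/HRP/Amplex red coupling mix. Fluorescence read initially and after 30 min at RT; signal change reflects glutamate formation.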
# [3] = qHTS of Trypanosoma Brucei Inhibitors: LOPAC Validation (AID 624147)
# Summary of the method: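 Activity of T. brucei pyruvate kinase was followed by Kinase-Glo Plus luminescence after the enzyme reacted 45 min at room temperature with 130 uM ADP (final) and substrate. Test compounds were added before ADP at multiple concentrations.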
# [4] = target: Luciferin 4-monooxygenase (Photinus pyralis) (UniProt P08659); assay: Biochemical firefly luciferase enzyme assay for NPC (AID 624030);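 further: purified P. pyralis luciferase at 10 nM with luciferin and ATP substrate; series mostly up to about 59 µM; nearly all actives have a fitted effect of over 70% in size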
# Chain of Luciferin 4-monooxygenase (Photinus pyralis) (P08659 whole entry, looked up): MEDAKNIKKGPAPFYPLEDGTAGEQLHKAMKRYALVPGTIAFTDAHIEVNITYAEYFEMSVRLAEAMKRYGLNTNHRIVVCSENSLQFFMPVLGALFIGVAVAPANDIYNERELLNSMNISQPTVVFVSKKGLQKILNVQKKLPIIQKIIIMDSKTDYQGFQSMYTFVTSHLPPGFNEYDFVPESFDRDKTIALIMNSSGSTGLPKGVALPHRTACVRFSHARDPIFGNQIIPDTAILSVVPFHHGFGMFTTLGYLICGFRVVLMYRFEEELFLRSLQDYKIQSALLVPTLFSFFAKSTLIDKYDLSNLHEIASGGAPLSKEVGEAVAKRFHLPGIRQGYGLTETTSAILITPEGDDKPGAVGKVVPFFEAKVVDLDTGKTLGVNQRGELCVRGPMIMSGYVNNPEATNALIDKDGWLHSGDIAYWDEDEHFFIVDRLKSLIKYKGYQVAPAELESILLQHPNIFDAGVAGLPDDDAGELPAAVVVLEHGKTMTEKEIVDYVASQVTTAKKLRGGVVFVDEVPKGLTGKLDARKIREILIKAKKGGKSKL
# Summary of the method: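 Direct inhibition of firefly luciferase enzyme (10 nM final, 50 mM Tris Acetate) assessed by luminescence within 5 minutes. Percent activity scaled between DMSO and PTC124 positive control, with concentration-effect curves classified by fit quality and response.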
# [5] = S16 Schwann cell PMP22 intronic element beta-lactamase assay (AID 624044; calls by dose curve; further: nearly all actives have a fitted effect of over 15% in size)
# Summary of the method: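 Rat S16 Schwann cells with beta-Lac driven by a PMP22 intronic element, compound-treated 24 h at 37 °C. LiveBLAzer FRET B/G read: 460 nm normalized to potassium clavulanate vs DMSO; 535 nm FRET as viability; concentration-effect curves classified.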
# [6] = S16 Schwann cell viability assay (CellTiter-Glo assay) (AID 624031);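 further: native untransfected S16 rat Schwann cells; series mostly up to about 58 µM; nearly all actives have a fitted effect of over 70% in size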
# Summary of the method: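 Counter-screen for cytotoxicity: parental S16 rat Schwann cells lacking the PMP22 reporters, treated 24 h with compound, viability from cellular ATP by CellTiter-Glo luminescence, normalized to DMSO (0%) and no-cell wells.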
# [7] = S16 Schwann cell PMP22 intronic element firefly luciferase assay (AID 624032); further: series mostly up to about 58 µM; nearly all actives have a fitted effect of over 30% in size
# Summary of the method: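 Luciferase reporter of PMP22 intronic-element expression in stably transfected S16 rat Schwann cells, read by ONE-Glo luminescence after 24 h compound exposure at 37 C. Activity scaled between DMSO (0%) and positive-control PTC124; concentration-effect curves quality-classified.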
compound,measurement,setting,value
NCCc1c[nH]c2ccccc12,Potency,[1],inactive
same,Potency,[2],inactive
same,outcome,[3],inactive
O=C(O)CC[N+](=O)[O-],Potency,[1],inactive
same,Potency,[2],inactive
same,outcome,[3],inactive
CC(Cc1ccc(O)cc1)NCC(O)c1cc(O)cc(O)c1 (stereo not drawn),Potency,[1],inactive
same,Potency,[2],4.47 µM (active)
same,outcome,[3],inactive
c1ccc2sc(C3(N4CCCCC4)CCCCC3)cc2c1,Potency,[1],2.82 µM (active)
same,Potency,[2],inactive
same,outcome,[3],inactive
NC(CP(=O)(O)O)C(=O)O (stereo not drawn),Potency,[1],inactive
same,Potency,[2],inactive
same,outcome,[3],inactive
CN[C@@H](C)[C@H](O)c1ccccc1,Potency,[1],inactive
Oc1ccc2c3c1O[C@H]1c4[nH]c5c(c4C[C@@]4(O)[C@@H](C2)N(CC2CC2)CC[C@]314)C[C@@]1(O)[C@H]2Cc3ccc(O)c4c3[C@@]1(CCN2CC1CC1)[C@H]5O4,Potency,[1],inactive
same,Potency,[2],12.6 µM (active)
same,outcome,[3],inactive
C[C@]12CCC(=O)C(O)=C1CC[C@@H]1[C@H]3CCC(=O)[C@@]3(C)CC[C@@H]12,Potency,[1],inactive
same,Potency,[4],inactive
same,Potency,[5],inactive
CNCCc1ccc(O)c(O)c1,Potency,[1],inactive
same,Potency,[2],inactive
same,outcome,[3],inactive
Cc1nc(-c2ccc(-c3ccc(C(=O)N4CCc5cc6c(cc54)C4(CCN(C)CC4)CO6)cc3)c(C)c2)no1,Potency,[1],7.94 µM (active)
COc1cc(C(O)CN)ccc1O (stereo not drawn),Potency,[1],inactive
same,Potency,[2],2.24 µM (active)
same,outcome,[3],inactive
CC(C)NC(C)Cc1ccc(I)cc1 (stereo not drawn),Potency,[1],8.91 µM (active)
same,Potency,[4],inactive
same,Potency,[6],inactive
same,Potency,[7],inactive
same,Potency,[5],inactive
same,Potency,[2],inactive
same,outcome,[3],inactive
CC[C@@]1(O)C(=O)OCc2c1cc1n(c2=O)Cc2cc3ccccc3nc2-1,Potency,[1],inactive
same,Potency,[2],inactive
same,outcome,[3],inactive
C[C@@H](N)Cc1cnc[nH]1,Potency,[1],inactive
same,Potency,[2],inactive
same,outcome,[3],inactive
C[N+](C)(C)CC(=O)O,Potency,[1],inactive
same,Potency,[4],inactive
S=C(NC1CCCCC1)N1CCC(c2cnc[nH]2)CC1,Potency,[1],inactive
same,Potency,[2],inactive
same,outcome,[3],inactive
CC[N+]1(CCOC(=O)C(O)(c2ccccc2)c2ccccc2)CCCCC1,Potency,[1],inactive
same,Potency,[4],inactive
same,Potency,[6],inactive
same,Potency,[5],inactive
O=C1C(I)=CC(=C(c2cc(I)c(O)c(I)c2)c2ccccc2C(=O)O)C=C1I,Potency,[1],inactive
O=C(O)Cc1cnc[nH]1,Potency,[1],inactive
same,Potency,[2],inactive
same,outcome,[3],inactive
NC1CCc2cc(O)c(O)cc2C1 (stereo not drawn),Potency,[1],inactive
NC(=O)CN1CC(O)CC1=O (stereo not drawn),Potency,[1],inactive
same,Potency,[4],inactive
same,Potency,[6],inactive
same,Potency,[7],inactive
same,Potency,[5],inactive
same,Potency,[2],inactive
same,outcome,[3],inactive
COC(=O)c1cncn1C(C)c1ccccc1 (stereo not drawn),Potency,[1],inactive
same,Potency,[4],inactive
same,Potency,[6],inactive
same,Potency,[7],inactive
same,Potency,[5],inactive
CC[C@@H]1C(=O)OC[C@@H]1Cc1cncn1C,Potency,[1],inactive
Clc1ccc(C(c2ccc(Cl)cc2)n2cc[n+](CC(OCc3ccc(Cl)cc3Cl)c3ccc(Cl)cc3Cl)c2)cc1 (stereo not drawn),Potency,[1],11.2 µM (active)
CN[C@@H]1C[C@@H](c2ccc(Cl)c(Cl)c2)c2ccccc21,Potency,[1],12.6 µM (active)
same,Potency,[4],inactive
same,outcome,[3],inactive
CC(C)Oc1cccnc1N(C)C1CCN(Cc2ccccc2)CC1,Potency,[1],6.31 µM (active)
same,Potency,[2],inactive
same,outcome,[3],inactive
CCCN1CCC[C@H](c2cccc(O)c2)C1,Potency,[1],inactive
same,Potency,[4],inactive
same,Potency,[6],inactive
same,Potency,[7],inactive
same,Potency,[5],inactive
same,Potency,[2],inactive
same,outcome,[3],inactive
CN1C2CCC1CC(OC(=O)c1cc(Cl)cc(Cl)c1)C2 (stereo not drawn),Potency,[1],3.55 µM (active)
same,Potency,[4],inactive
same,Potency,[5],inactive
same,Potency,[2],inactive
same,outcome,[3],inactive
